FBW7 activator = activators of human E3 ligase FBW7. Q969H0. AlphaScreen FBW7–phospho-cyclin E peptide binding, activator screen. normalized activity (activation), % at 26.1 µM. actives 0.13% (n = 650,000). AID 1259310; in the data active = normalized activity above about 1.9%;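 also: purified mutant Fbw7 with reduced substrate affinity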
TEAD-YAP block = TEAD-YAP interaction inhibition; HEK-TIYL cells, TEAD-Gal4/YAP UAS-luciferase luminescence; inhibition, % at 9.12 µM; actives 1.4% (n = 640,000); AID 1259422; in the data active = inhibition above about 32%;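 also: 0% = median of test compound wells and 100% = reference inhibitor wells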
MITF inh = human MITF inhibition, primary screen; inhibition, % at 2.6 µM; AID 1259374; AlphaScreen MITF homodimerization, bead proximity signal; actives 0.91% (n = 650,000); in the data active = inhibition above about 50%;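 also: 0% = vehicle wells with protein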
GPR151 ag = human GPR151 activation; AID 1508602; PathHunter beta-arrestin GPR151 cells, luminescence; activation, % at 11.2 µM; Q8TDV0; actives 1% (n = 650,000); in the data active = activation above about 4.9%;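 also: 0% = median of compound wells and 100% = cells with positive control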
Target sequence (Q8TDV0 whole entry, looked up): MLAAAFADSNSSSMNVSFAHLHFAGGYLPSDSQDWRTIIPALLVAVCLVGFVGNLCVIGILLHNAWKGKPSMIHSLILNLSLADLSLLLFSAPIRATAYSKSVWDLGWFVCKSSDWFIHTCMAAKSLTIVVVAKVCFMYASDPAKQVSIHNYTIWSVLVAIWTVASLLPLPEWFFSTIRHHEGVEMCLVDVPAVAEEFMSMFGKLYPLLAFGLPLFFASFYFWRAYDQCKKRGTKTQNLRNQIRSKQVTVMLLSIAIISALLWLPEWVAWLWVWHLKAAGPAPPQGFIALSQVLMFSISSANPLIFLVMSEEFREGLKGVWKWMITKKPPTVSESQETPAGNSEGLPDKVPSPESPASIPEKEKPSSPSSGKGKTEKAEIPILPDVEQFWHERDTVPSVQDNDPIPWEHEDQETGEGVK
* = called active by the depositor. Compounds with a hit are over-represented: about 3.4% of the library has one in this group of screens.

SMILES | FBW7 activator | TEAD-YAP block | MITF inh | GPR151 ag
CC(C)(C)c1ccc(C2CC2C(=O)N/N=C\c2ccc[nH]2)cc1 (stereo unspecified) | 0 | 91* | 5 | 0
CCOCCCNC(=O)NC(=O)CN1C(=O)NC(C)(c2cccc3ccccc23)C1=O (stereo unspecified) | 0 | -1 | 2 | 0
CN(C)c1ccc(/C=N\NC(=O)CN2CCN(Cc3ccccc3)CC2)cc1 | 0 | 5 | -4 | 1
c1cnc2ccc(Nc3nc(NC4CC4)c4ncn(-c5ccsc5)c4n3)cc2c1 | 0 | 9 | 18 | 1
CN(C)c1ccc(C(=C2C=CC(=[N+](C)C)C=C2)c2ccc(N(C)C)cc2)cc1 | -1 | 89* | 92* | 2
CCOC(=O)c1c(C)c(C(=O)Nc2cc(C)ccc2OC)c(C)n1CC | 0 | 41* | 3 | 1
COc1cc(C#N)ccc1OCC(=O)NC(C)c1ccc(F)cc1 (stereo unspecified) | 0 | 2 | 2 | 1
COc1ccc(NC(=O)Cn2c(=O)n(-c3ccc(C)cc3)c(=O)c3sccc32)cc1 | 0 | -2 | -14 | 0
Cc1sc2nc(CN(C(=O)C3CCC3)C3CCCC3)[nH]c(=O)c2c1C | 0 | 9 | 5 | 0
Cn1cc(-c2ccc3cnc(Nc4ccc(C(=O)N5CCOCC5)cc4)nc3c2)cn1 | 0 | 71* | 28 | -2
Cc1ccc(CNC(=O)c2c(C)noc2C)cc1 | 0 | -14 | 25 | -1
COc1ccc(OC)c(Nc2cc(C)nc3ccc(OC)cc23)c1 | 0 | 68* | 1 | 0
O=C(COc1ccc(Br)cc1Br)Nc1cccc(O)c1 | 0 | 69* | 2 | 3
Oc1c(C(c2ccncc2)N2CCCC2)ccc2cccnc12 (stereo unspecified) | 0 | 12 | 76* | 0
O=[N+]([O-])c1ccc(Cl)c(-n2cnnn2)c1 | 0 | 59* | 8 | 1
CCC(=O)/C=C1/Sc2ccc(OC)cc2N1CC | 0 | 8 | 3 | -1
O=C(NC1CC1)c1ccnc(Cl)c1 | 0 | 0 | -3 | 0
O=c1/c(=C/c2ccccc2[N+](=O)[O-])sc2nc(-c3ccco3)nn12 | 0 | 12 | 15 | 3
O=C(O)c1cc(NS(=O)(=O)c2ccc(Cl)c(C(=O)O)c2)ccc1O | 0 | 8 | 81* | 1
COc1ccc(S(=O)(=O)N2CCN(Cc3cc(OC)ccc3OC)CC2)cc1 | 0 | 1 | 5 | 0
N#CCN1CCN(CC(=O)N2CCN(c3ccccc3)CC2)CC1 | 0 | -1 | 10 | -1
COc1ccc(-c2cc(-c3ccccc3)c(C#N)c(S(C)=O)n2)cc1 (stereo unspecified) | 0 | 53* | -8 | 0
O=C(c1cc2cccc3c2n(c1=O)CCC3)N1CCN(Cc2ccccc2)CC1 | 0 | 0 | -2 | -2
CCCOc1ccc(C2C(C(=O)OC)=CN(CCOC)C=C2C(=O)OC)cc1 | 2.1* | -8 | -11 | 3
O=C(Nc1ccc(Cl)cc1)c1c(Cl)nsc1Cl | 0 | 76* | -22 | 1
SMILES | FBW7 activator | TEAD-YAP block | MITF inh | GPR151 ag
Cc1csc2n1c(C(=O)c1ccccc1)c(C)[n+]2-c1ccc(Br)cc1 | 0 | 14 | 6 | -1
CN(C)c1ccc(/C=C/CN2CCN(Cc3ccc4c(c3)OCO4)CC2)cc1 | -1 | -7 | 68* | 0
O=C(Nc1cc(Cl)ccc1O)c1ccc2c(c1)C(=O)N(CC1CCCO1)C2=O (stereo unspecified) | 0 | -2 | 4 | 0
O=C1[C@@H]2C[C@H](NCc3sc4ccccc4c3Cl)CN2C(=O)[C@@H]2CCCN12 | 0 | 39* | 2 | -2
Cc1onc(-c2ccccc2)c1C(=O)Nc1sc2c(c1C#N)CCCC2 | 0 | 32* | -20 | -1
O=C(/C=C/Nc1ccc(F)cc1F)c1ccco1 | 0 | 64* | 3 | -2
O=C(Nc1ccc2oc(-c3cc(Br)ccc3Cl)nc2c1)c1ccccc1Cl | 0 | 0 | -7 | -1
Cc1ccc2oc(-c3ccc(Cl)c(N)c3)nc2c1 | 0 | 68* | 7 | -10
Cc1cc2c(cc1C)-c1c(sn(-c3ccc(C(C)C)cc3)c1=S)C(C)(C)N2 | 0 | -2 | -8 | 3
CCOC(=O)c1sc2nc(CC(=O)OC)nc(Nc3ccc(O)cc3)c2c1C | 0 | 13 | -1 | 0
CCOC(=O)COc1ccc(C(O)(C(F)(F)F)C(F)(F)F)c(O)c1 | 0 | -1 | 5 | 0
c1ccc(Nc2nc(NCCN3CCOCC3)c3ncn(C4CCCCC4)c3n2)cc1 | 0 | 16 | 6 | 0
CCN1/C(=C/C(=C(C#N)C#N)C(F)(F)F)C=Cc2ccccc21 | 0 | 2 | 8 | 0
Cc1ncn(-c2ccc(Nc3ncc4cccc(-c5ncco5)c4n3)cc2)n1 | 1 | 70* | 43 | -1
c1ccc2[nH]c(CNc3ncnc4nc(N5CCN(Cc6ccc7c(c6)OCO7)CC5)[nH]c34)nc2c1 | 0 | 54* | 12 | 0
CN(C1CC1)S(=O)(=O)c1ccc(C(=O)Nc2ncnc3c2CCC3)cc1 | 0 | -3 | -11 | -1
C/C(=N\Nc1ccccn1)c1ccc(-n2ccnc2)cc1 | 0 | -15 | 16 | 3
CCN=c1scc(C)n1/N=C/c1ccc2c(c1)OCCO2 | 0 | -28 | 12 | -2
CC(C)Cc1ccc(C(C)C(=O)O)cc1 (stereo unspecified) | 0 | 10 | 2 | 0
COC(=O)CSC1=C(C#N)C(c2cccc(F)c2)CC(=O)N1 (stereo unspecified) | 0 | 46* | 20 | 1
COc1ccc(C2C(C(=O)OCCc3ccccc3)=C(C)NC3=C2C(=O)CC(c2ccccc2)C3)cc1OC (stereo unspecified) | 1 | 13 | 3 | 0
O=C(Nc1cccc(I)c1)c1ccc(Cl)c([N+](=O)[O-])c1 | 0 | 33* | 21 | -3
COc1ccccc1/C=N\N=C(/N)c1ccccn1 | -1 | 56* | 19 | -4
CCN(C1CCCCC1)S(=O)(=O)c1ccc(C(=O)Nc2ccc(F)cc2)cc1 | 0 | 33* | -1 | 1
COc1ccc(C(C)NC(=O)Nc2ccc3c(c2)OCO3)cc1OC (stereo unspecified) | 0 | -20 | 6 | -1
CCC(=O)Nc1ccc(C(=O)N2CCOCC2)cc1 | 0 | 13 | -4 | -1
CC(C)(C)c1ccc(-c2noc(CCC(=O)NC3CCCC3)n2)cc1 | 0 | 64* | 8 | 1
O=C(CSc1nnc(-c2ccco2)c(-c2ccco2)n1)Nc1ccc(C(=O)O)cc1 | -1 | 1 | 73* | 0
CN(CC(=O)N/N=C/c1ccc(Br)cc1)c1ccccc1 | 0 | -11 | -7 | 0
O=C(NCc1ccc(F)cc1)c1ccc(N2CC3CC(C2)c2cccc(=O)n2C3)c(NC(=O)c2ccc(F)cc2)c1 (stereo unspecified) | 0 | 84* | 3 | 1
